LRH-1 inv ag: LRH-1 (NR5A2) inverse agonists, primary screen, cell-based, luminescence, HEK293T, StAR-luciferase reporter | inhibition, % at 3.6 µM | hit rate 0.13% among 360,000 | LRH-1 transfected, 24 h | Nuclear receptor subfamily 5 group A member 2 (Homo sapiens), O00482;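 active means inhibition above the mean inhibition of all tested compounds plus 3 SD, cut at about 73% in these data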
SRC2 inh: inhibition of GAL4-SRC2 driven luciferase reporter, primary screen, SRC2 inhibitor project, cell-based, luminescence. Nuclear receptor coactivator 2 (Homo sapiens), Q15596. HEK293 GAL4-SRC2 luciferase reporter. inhibition, % at 9 µM. hit rate 0.17% among 370,000;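 active means inhibition above the mean inhibition of all tested compounds plus 3 SD, set per campaign, cut at about 52% in these data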
LGR2 inh: inhibitors of bursicon-induced LGR2 CRE-luciferase signal, primary screen, cell-based, HEK293, CRE-luciferase reporter, bursicon stimulation; Drosophila bursicon receptor LGR2 (rickets); bursicon-stimulated, 4 h; inhibition, % at 9.99 µM; hit rate 0.35% among 380,000; AID 720647, 2013;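 active means drop in luminescence signal, shown as inhibition above about 50% in the replicate tests, limit read from the data, passing the limit was not always enough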;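 further: agonist challenge used bursicon conditioned medium at about half maximal strength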
NCOA3 inh: SRC3 coactivator transcriptional activity inhibitors, primary screen, cell-based, luminescence. Nuclear receptor coactivator 3 (Homo sapiens), Q9Y6Q9. HEK293 GAL4-SRC3 luciferase reporter. inhibition, % at 3.6 µM. hit rate 0.17% among 360,000;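 active means inhibition above a per-campaign cutoff, the mean of all compounds plus 3 SD, cut at about 60% in these data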;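 further: higher means less SRC3-driven luciferase light from the GAL4 reporter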
NCOA1 inh: SRC1 coactivator transcriptional activity inhibitors, primary screen, cell-based, luminescence. HEK293 GAL4-SRC1 luciferase reporter. Nuclear receptor coactivator 1 (Homo sapiens), Q15788. hit rate 0.12% among 360,000. inhibition, % at 3.6 µM;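 active means inhibition above the campaign mean plus 3 SD, with each screening campaign given its own cutoff, cut at about 60% in these data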
Hits are given with their value; i = inactive; nt = no result given. This is a sample that favours compounds with a hit; in the whole collection about 0.48% have one here.

SMILES	LRH-1 inv ag	SRC2 inh	LGR2 inh	NCOA3 inh	NCOA1 inh
C/C=C/c1ccc(C2[C@H]3CNC[C@@H]2N3CC2CC2)cc1 (stereo not given in full)	nt	nt	i	nt	nt
COc1ccc(CCN)cc1OC	i	i	nt	i	i
O=C(C1CC1)N1C[C@@H]2N[C@H](C1)[C@@H]2c1ccc(-c2ccncc2)cc1	nt	nt	65	nt	nt
COC(=O)[C@H]1[C@H](CO)[C@H]2Cn3c(ccc(-c4cccc(OC)c4)c3=O)[C@@H]1N2CC1CC1	nt	nt	i	nt	nt
O=C1/C(=C/c2ccccc2)C[C@@]2(O)[C@H]3Cc4ccc(O)c5c4[C@@]2(CCN3CC2CC2)C1O5 (stereo not given in full)	84	nt	nt	83	86
COc1ccc(OC(=O)N(C)C[C@H]2OCc3ccccc3-c3c(n(C)c4ccccc34)C(=O)N([C@H](C)CO)C[C@@H]2C)cc1	nt	nt	i	nt	nt
COC(=O)[C@@H]1[C@@H](CO)[C@@H]2Cn3c(ccc(/C=C/c4ccccc4)c3=O)[C@H]1N2C(=O)C1CCC1	nt	nt	i	nt	nt
N#Cc1cccc(-c2ccc([C@H]3[C@H](CO)N4CCCCN(C(=O)Cc5ccncc5)C[C@@H]34)cc2)c1	nt	nt	i	nt	nt
NCCc1ccc(OCc2ccccc2)c(OCc2ccccc2)c1	i	i	88	i	i
C[C@H]1C[C@@H](C)C(=O)[C@@H]([C@H](O)CC2CC(=O)NC(=O)C2)C1	103	72	95	93	92
O=[N+]([O-])c1ccc(N2CCOCC2)c2cccnc12	i	i	i	i	i
Cc1cccc(S(=O)(=O)N2[C@@H]3c4ccc(-c5cccc(F)c5)c(=O)n4C[C@H]2[C@H](CO)[C@H]3C(=O)O)c1	nt	nt	i	nt	nt
O=[N+]([O-])c1ccc(N2CCOCC2)c2c1no[n+]2[O-]	92	97	nt	91	78

Assay outcomes from PubChem.
